# Source: PubChem BioAssay (National Center for Advancing Translational Sciences (NCATS))
# An excerpt weighted towards active compounds, which were near 2.4% of everything screened.
# D2 PAM-1: HTS Assay for Positive Allosteric Modulators of the Human D2 Dopamine Receptor: Primary Screen for Potentiators; HEK293 T-REx D2, calcium flux, EC20 dopamine potentiation; potentiation, % at 10 µM; 340,000 compounds, 0.34% hits; D(2) dopamine receptor (Homo sapiens), P14416;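 active means potentiation over 3 SD above the plate norm, cut at about 30% in these data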; further: 0% is about no effect
# Target sequence (P14416 whole entry, looked up): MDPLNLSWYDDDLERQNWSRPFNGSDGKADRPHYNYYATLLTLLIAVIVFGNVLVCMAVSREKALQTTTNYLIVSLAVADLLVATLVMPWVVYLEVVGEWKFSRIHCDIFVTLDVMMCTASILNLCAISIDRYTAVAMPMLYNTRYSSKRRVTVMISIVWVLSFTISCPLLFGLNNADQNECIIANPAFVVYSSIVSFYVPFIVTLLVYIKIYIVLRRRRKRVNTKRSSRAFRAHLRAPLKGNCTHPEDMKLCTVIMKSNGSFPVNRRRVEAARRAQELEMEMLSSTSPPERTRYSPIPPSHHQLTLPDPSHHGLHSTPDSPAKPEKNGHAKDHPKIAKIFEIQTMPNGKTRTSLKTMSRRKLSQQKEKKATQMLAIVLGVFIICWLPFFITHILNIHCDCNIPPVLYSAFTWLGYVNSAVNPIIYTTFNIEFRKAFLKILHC
#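 Cells plated with tetracycline inducer and held overnight at 30 C; calcium dye loaded 30–90 min at room temperature; baseline taken, compound added and read 180 s; EC20 dopamine then added and read 180 s.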
# D2 PAM-2: Beta-Arrestin HTS for Positive Allosteric Modulators of the Human D2 Dopamine Receptor: Potentiators. potentiation, % (test concentration not listed). D(2) dopamine receptor (Homo sapiens), P14416. DiscoveRx D2 beta-arrestin cells, luminescence, 90 min; 100% = 57 uM dopamine signal. 360,000 compounds, 0.23% hits; in the data active means potentiation above about 50%
#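 PathHunter beta-arrestin assay in DiscoveRx D2 cells. Compounds were added with an EC20 of dopamine (50 nM final) for 90 min at 37 deg C. Luminescence was read 1 h after detection reagent, with 57 uM dopamine as the EC100 control.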
# D2 ag-1: HTS Assay for Allosteric Agonists of the Human D2 Dopamine Receptor: Primary Screen for Agonists; 340,000 compounds, 0.53% hits; activation, % at 2 µM; AID 485358, 2010; HEK293 T-REx D2 cells, calcium flux agonist mode; D(2) dopamine receptor (Homo sapiens), P14416;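 active means activation over 3 SD above normal in the single-dose calcium agonist read, cut at about 30% in these data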; further: 0% is about no effect
#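 Agonism is scored from calcium flux in a force-coupled, inducible HEK293 cell line expressing D2, read kinetically for 180 s after compound addition against dopamine controls.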
# D2 ag-2: Beta-Arrestin HTS for Positive Allosteric Modulators of the Human D2 Dopamine Receptor: Agonists. D(2) dopamine receptor (Homo sapiens), P14416. DiscoveRx PathHunter D2 beta-arrestin, luminescence, 90 min; 100% = 57 uM dopamine signal. activation, % (test concentration not listed). 360,000 compounds, 0.084% hits. AID 624465, 2012; in the data active means activation above about 40%
#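 DiscoveRx PathHunter D2 beta-arrestin cells (2,100/well) attached overnight, then compound-stimulated 90 min at 37 C in HBSS/10 mM HEPES/0.1% Tween-20 buffer; beta-galactosidase complementation read by luminescence after 1 h at ambient temperature. Dopamine 57 uM final (EC100) as control.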
# D2 antagonist: HTS Assay for Allosteric Antagonists of the Human D2 Dopamine Receptor: Primary Screen for Antagonists; inhibition, % at 10 µM; 340,000 compounds, 2% hits; HEK293 TREx D2 cells, calcium flux, dopamine EC80; D(2) dopamine receptor (Homo sapiens), P14416; in the data active means inhibition above about 30%; inactive means below that, where a call was filed; further: 0% is about no effect
#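 In this primary screen, negative modulation is detected by tracking calcium flux after an EC80 dopamine challenge in inducible HEK293 T-REx D2 cells preexposed to test compound for 180 s.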
# * hit, by the source's call; ? = inconclusive; . = no result shown.
SMILES,D2 PAM-1,D2 PAM-2,D2 ag-1,D2 ag-2,D2 antagonist
C=CCn1c(=O)[nH]c2cc(C(=O)N3CC=C(c4ccccc4)CC3)ccc2c1=O,6,11,-1,-2,36*
Cc1ccc(NC(=O)c2cc(S(=O)(=O)N3CCCCC3)c[nH]2)cc1N(C)C,-13,.,0,.,.
COCCCNc1nc(N)c([N+](=O)[O-])c(NC2CCCCC2)n1,20,-4,4,0,30*
COc1cc2c(C(=O)N3CCN(c4ccc(F)cc4)CC3)cn(CC(C)C)c(=O)c2cc1OC,-5,.,1,.,.
CCOC(=O)c1c(NC(=O)Nc2ccc(Cl)cc2)sc(C)c1C,-16,-37,-1,0,36*
CC(=O)Nc1ccc(S(=O)(=O)N(C)c2ccc(OCC(=O)Nc3ccccc3C(C)=O)cc2)cc1,1,-12,1,-3,-7
CCc1ccc(CN(C)CC(=O)Nc2sccc2C#N)cc1,9,-13,0,-3,64*
COc1ccc(N2CCN(C(=O)CCS(=O)(=O)c3ccc(OC)cc3)CC2)cc1,32*,-4,0,0,-10
OCCC1CN(Cc2ccc(F)cc2)CCN1CCc1ccccc1 (stereo not drawn),-2,-2,-3,-2,43*
COc1cc(NC(c2ccccc2)c2ccccc2)cc(OC)c1OC,0,2,0,-6,4
COc1cc(C(=O)NNC(=O)C2CSC3(C)CCC(=O)N23)cc(OC)c1OC (stereo not drawn),9,-1,-1,-1,41*
Cc1cc(C)nc(N2CCCC(C(=O)NCc3ccc4c(c3)OCO4)C2)n1 (stereo not drawn),1,-5,-1,-6,-5
CCC1CCCCN1C(=O)Cn1c(=O)n(CC2CCC(C(=O)NC)CC2)c(=O)c2sccc21 (stereo not drawn),12,.,0,.,.
COc1cccc(/C=C2\N=C(C3CCCCC3)OC2=O)c1OC,45*,-4,0,0,2
O=C(c1ccccc1F)N1CCN(S(=O)(=O)c2ccc3c(c2)OCCO3)CC1,-11,0,-1,0,6
CC(=O)Nc1ccc(S(=O)(=O)N2CCN(Cc3ccccc3[N+](=O)[O-])CC2)cc1,38*,-4,1,2,-3
Cc1cccc(C)c1OCc1n[nH]c(=S)n1-c1ccccc1,0,-6,1,9,-11
Cc1nc(NS(=O)(=O)c2ccccc2)sc1NC(=O)Nc1ccccc1,-11,1,-1,?,55*
Cc1ccc(S(=O)(=O)C(CNC(=O)c2ccccc2F)c2cccs2)cc1 (stereo not drawn),6,.,0,.,.
c1ccc(C(c2nnnn2Cc2ccco2)N2CCN(c3nc4ccccc4s3)CC2)cc1 (stereo not drawn),30*,26,-1,0,12
CN(c1ccc(OCC(=O)Nc2ccccc2C(=O)O)cc1)S(=O)(=O)c1ccc(Cl)cc1,.,62*,.,2,.
NNc1nc(-c2ccccc2Cl)nc2sc3c(c12)CCCC3,13,53*,0,?,-7
COc1ccccc1NS(=O)(=O)c1cccc(C(=O)NCC(c2ccco2)N2CCCCC2)c1 (stereo not drawn),4,-41,0,-2,2
O=C(CCN1CCN(CCO)CC1)Nc1ccccc1,14,-4,1,-6,-13
CCOc1cccc(OCCCCN2CCCCC2)c1,-18,-33,1,-2,-10
SMILES,D2 PAM-1,D2 PAM-2,D2 ag-1,D2 ag-2,D2 antagonist
Cc1cc(N2CCN(C)CC2)nc2ccc(NC(=S)NCCN3CCc4ccccc4C3)cc12,-25,-20,-1,0,15
COc1cc(O)cc2cc3c(c(O)c12)C(=O)CC(C)(O)O3 (stereo not drawn),6,20,0,4,37*
CC(C)Cn1cnc2c(c(-c3ccccc3)c(-c3ccccc3)n2Cc2ccco2)c1=N,-5,-27,2,-4,46*
O=C(CCN1C(=O)c2ccccc2S1(=O)=O)N1CCN(c2ccc(F)cc2)CC1,-9,-3,0,-6,33*
O=C(Cc1ccccc1)Nc1cccnc1,11,0,3,-5,-26
Cc1ccc(S(=O)(=O)N(CC(=O)Nc2cccnc2)c2cccc([N+](=O)[O-])c2)cc1,-23,-21,-1,-1,50*
CC(C)=CCN1CCN(Cc2c[nH]c3ccccc23)CC1CCO (stereo not drawn),-16,-31,0,-2,47*
Cc1cccc(-n2c(-c3ccco3)nc3nc4ccccc4nc32)c1,-3,.,-1,.,70*
N#CC1=C(N)C2=C(N3CCCCC3)CCCC2C1(C#N)C#N (stereo not drawn),17,4,1,3,-15
CCOC(=O)C(CC)N1CCN(Cc2ccc(F)cc2)C(=O)C1=O (stereo not drawn),-6,.,-1,.,.
CCn1c(=O)cc(SCC(=O)NCc2ccccc2OC)c2ccccc21,17,.,2,.,.
O=C(CSc1ccccc1)Nc1ccc2c(c1)OCCO2,-6,-6,1,-1,8
CCOC(=O)c1c(NC(=O)Nc2cccc(Cl)c2)sc(C)c1C,-5,-2,0,0,-10
CCCCN(C)C1=CC2=CC(=C(C#N)C#N)CCC2CC1 (stereo not drawn),-19,13,140*,10,73*
Cc1ccc(NC2=Nc3ccccc3CC2)cc1,-27,-56,1,-5,61*
COc1cccc(C(=O)O/N=C(\N)c2ccc(C)cc2)c1,13,?,-1,0,-12
CC1CN(c2c3c(nc4ncnn24)CCCC3)CC(C)O1 (stereo not drawn),32*,-22,1,-3,-2
O=C(CSc1nccn1Cc1ccc(Cl)cc1)Nc1nc2ccccc2s1,4,.,.,.,.
CC(C)(C)N(Cc1ccccc1)C(=O)CSc1nnc(CNc2ccc(F)cc2)o1,11,-4,0,-3,32*
Cn1cccc1Cc1nnc(SCC(=O)NC2CCCC2)n1-c1ccc(F)cc1,-1,2,2,-3,36*
CC(=O)Nc1nonc1-c1nnc(SCC(=O)Nc2cccc(F)c2)n1-c1ccccc1,14,.,-1,.,.
CCCCNC(=O)C1CCN(S(=O)(=O)c2c(C)noc2/C=C\c2ccc(OC)cc2)CC1,-18,-5,-1,-4,40*
Cc1ccccc1N(C(=O)c1ccccn1)C(C(=O)NCc1ccccc1)c1cccnc1 (stereo not drawn),36*,-3,.,0,.
